TDP1 block = inhibitors of human tyrosyl-DNA phosphodiesterase TDP1 | Q9NUW8 | recombinant TDP1, AlphaScreen DNA substrate cleavage | Potency, µM (highest dose often 130 µM), for the others: at the highest dose activity change, negative = inhibition, usual class: inhibitors | 350,000 tested, 0.28% active | AID 485290; note: potency is the fitted concentration of half-maximal effect; % is set by controls: 0 for no effect and ±100 for the full control effect; nearly all actives have a fitted effect of over 40% in size
Target sequence (Q9NUW8 whole entry, looked up): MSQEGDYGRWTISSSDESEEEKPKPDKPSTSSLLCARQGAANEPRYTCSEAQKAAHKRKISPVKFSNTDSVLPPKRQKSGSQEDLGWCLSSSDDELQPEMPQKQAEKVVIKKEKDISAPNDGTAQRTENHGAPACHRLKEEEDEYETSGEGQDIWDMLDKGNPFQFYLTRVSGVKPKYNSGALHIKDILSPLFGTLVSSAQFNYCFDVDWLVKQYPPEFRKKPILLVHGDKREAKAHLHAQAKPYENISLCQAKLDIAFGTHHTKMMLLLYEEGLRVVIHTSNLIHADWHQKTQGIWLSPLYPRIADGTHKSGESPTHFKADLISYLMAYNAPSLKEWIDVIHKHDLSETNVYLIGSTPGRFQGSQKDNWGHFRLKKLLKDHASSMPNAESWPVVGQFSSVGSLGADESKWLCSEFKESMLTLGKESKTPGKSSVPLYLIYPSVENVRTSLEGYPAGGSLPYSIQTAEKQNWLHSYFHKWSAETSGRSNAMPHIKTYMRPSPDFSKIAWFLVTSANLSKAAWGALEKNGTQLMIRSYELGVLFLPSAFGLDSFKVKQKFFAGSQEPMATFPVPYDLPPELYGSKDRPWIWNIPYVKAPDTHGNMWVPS
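Tdp1 1 nM final; 15 min RT w/ cpd; substrate 15 nM, 5 min; beads 10 ug/ml, 10 min; AlphaScreen read. Neg ctrl: no enzyme.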
TGFb inhibitor = inhibitors of TGF-b signaling. Potency, µM (highest dose often 46.1 µM), for the others: at the top dose activity, negative = inhibition, usual class: inhibitors. AID 588855. HepG2 CAGA-GFP TGF-b/SMAD3 reporter, GFP fluorescence, 18 h; TGF-beta stimulated, 500 pg/mL final. 410,000 tested, 1.2% active; note: potency is the fitted concentration of half-maximal effect; % is set by controls: 0 for no effect and ±100 for the full control effect; nearly all actives have a fitted effect of over 65% in size
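HEPG2 CAGA-GFP reporter cells (1000/well, DMEM with 1% FBS) received compounds, then recombinant TGF-beta at 500 pg/mL final for 18 hours at 37 degrees C. Per-cell GFP summed per well was normalised to unstimulated and stimulated DMSO controls before curve fitting.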
DT40 TDP1 CPT = DT40-hTDP1 cell growth loss with CPT. chicken DT40 Tdp1-/-;hTDP1 cells + 20 nM CPT, ATP luminescence, 48 h. Potency, µM (highest dose often 46.2 µM), for inactives: top-dose activity change, negative = growth inhibition, most hits filed as inhibitors. 420,000 tested, 12% active. AID 686979; note: potency is the fitted concentration of half-maximal effect; % is set by controls: 0 for no effect and ±100 for the full control effect; nearly all actives have a fitted effect of over 55% in size
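Chicken DT40 Tdp1-/- cells complemented with human TDP1, 400 cells/well, exposed to compounds plus 20 nM camptothecin for at least 48 h at 37 C; viability read as ATP content by CellTiter-Glo luminescence.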
IL1B secr inh = inflammasome signaling inhibition, IL-1 beta readout | THP-1 LPS/ATP IL-1B secretion, AlphaLISA, 16 h; stronger effect = lower value | activity change, % at 57.5 µM | 360,000 tested, 4.7% active; in the data active = activity change below about -50%; inconclusive = mostly about -30% to -49%; note: % is set by controls: 0 for no effect and ±100 for the full control effect
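Secreted IL-1B measured by AlphaLISA bead assay after 16 h compound exposure of THP-1 cells; compounds (final up to 57.5 uM) added 1 h before LPS (250 ng/mL) and ATP (1.25 mM) stimulation; lower signal means less secretion.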
TDP1 cell noCPT = qHTS for Inhibitors of human tyrosyl-DNA phosphodiesterase 1 (TDP1): qHTS in cells in absence of CPT | DT40 Tdp1-/- hTDP1 cells, no CPT, ATP luminescence, 48 h | Potency, µM (doses to about 46.2 µM), without a hit: at the highest dose activity change, negative = growth inhibition, actives largely listed as inhibitors | 420,000 tested, 15% active | AID 686978, 2013; note: potency is the fitted concentration of half-maximal effect; % is set by controls: 0 for no effect and ±100 for the full control effect; nearly all actives have a fitted effect of over 55% in size
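Cells were dispensed at 400 per well, compounds added by pin tool, plates incubated ≥48 hr at 37 °C, then CellTiter-Glo added for 30 min at room temperature before luminescence reading. Line: DT40 Tdp1-/- complemented with hTDP1; camptothecin omitted.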
HepG2 tox = HepG2 cytotoxicity, counter-screen for TGF-b inhibitors | Potency, µM (highest dose often 46.1 µM), for the others: at the top dose activity change, negative = cytotoxicity, actives largely listed as cytotoxic | 410,000 tested, 0.76% active | HepG2 CAGA-GFP viability, ATP luminescence, 18 h; note: potency is the fitted concentration of half-maximal effect
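CellTiter-Glo luminescence gave cytotoxicity after 18 hours at 37 degrees C. The cells were HepG2 CAGA-GFP in 1% FBS DMEM, stimulated with 500 pg/mL TGF-beta after compound addition. %Activity was normalised to no-cell wells (complete cell-killing) and DMSO (no toxicity), and curves were fitted and classified.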
Active calls of the source: *; ? = inconclusive; · = no result given; [ ] = dose if it differs, or a comment. Only some compounds are listed: those with a hit (about 18% of all), similar ones and a draw of the others. Unless noted, calls come from the whole dose curve; as a rule, active = well fitted curve in the direction sought with a large enough effect; inconclusive = small, poorly fitted or top-dose-only effect, or another doubt; inactive = no such curve, though single readings can be large; an effect the other way counts as inactive or inconclusive.

SMILES	TDP1 block	TGFb inhibitor	DT40 TDP1 CPT	IL1B secr inh	TDP1 cell noCPT	HepG2 tox
O=C1CSC2(C(=O)N(Cc3cccc(C(F)(F)F)c3)c3ccccc32)N1c1ccc(F)c(F)c1 (centres undefined)	5.3%	?	20.6µM*	·	16.4µM*	-22.5%
Cc1ccccc1N=C1NC(=O)/C(=C/c2cccn2C)S1	9.5%	2.4%	16.4µM*	-1.3	23.1µM*	-2.0%
O=C(NCc1cccc(Cl)c1)c1cc2c(s1)-c1ccccc1SC2	-7.6%	·	-17.8%	·	-26.4%	-29.0%
Cc1ccc(NC(=O)C2(C)CCCN(C(C)C)C2)cc1C (centres undefined)	·	7.7%	-24.6%	0.0	?	-4.4%
C=C1C(=O)[C@@]23[C@H](O)C[C@@H]4C(C)(C)CC[C@H](O)[C@@]4(C)[C@@H]2CC[C@@H]1[C@H]3O	2.7%	0.891µM*	1.03µM*	?	0.82µM*	8.91µM*
COc1ccc(-c2noc(CC(=O)N(C)c3cc(Cl)c(OC)cc3OC)n2)cc1	5.1%	0.9%	?	·	?	-3.9%
O=[N+]([O-])c1cccc(S(=O)(=O)NCCNS(=O)(=O)c2cccc([N+](=O)[O-])c2)c1	5.2%	·	2.6%	·	-18.9%	·
CCCCn1c(SCc2ccc(C(=O)OC)o2)nc2cc(S(N)(=O)=O)ccc21	-2.0%	-28.0%	3.26µM*	-78.1*	9.2µM*	-15.6%
O=C(NCC1CCCO1)c1ccccc1-c1nc(-c2ccccc2F)no1 (centres undefined)	5.2%	4.5%	-25.9%	-7.7	4.8%	-2.6%
COc1ccccc1CNC(=O)COC(=O)CNS(=O)(=O)c1ccc(C)cc1	7.6%	5.3%	0.9%	3.7	1.3%	3.8%
COc1cc2nc(N(CCN(C)C)C(=O)c3ccc4ccccc4c3)sc2cc1OC	10.6%	-2.4%	-21.2%	-12.8	-3.5%	-2.5%
Cc1ccccn1	·	·	-2.4%	·	-0.3%	·
CCCCN(CC)CCNC(=S)Nc1ccc2nc(N3CCN(C)CC3)cc(C)c2c1	·	-15.8%	?	-54.6*	18.4µM*	-51.7%
CC1CN(S(=O)(=O)c2cccc(C(=O)OCC(=O)N3CCCCCC3)c2)CC(C)O1 (centres undefined)	-0.3%	-0.5%	-0.1%	-13.5	-20.5%	1.2%
O=C(C1COc2ccccc2O1)N1CCN(c2ccccc2Cl)CC1 (centres undefined)	8.0%	9.7%	-24.7%	23.8	-13.3%	-2.7%
CC(C)(C)c1ccc(CN(Cc2ccco2)Cc2nnnn2C2CCCC2)cc1	3.4%	?	20.6µM*	-7.7	14.6µM*	12.5%
COCCN1CCN(C(=O)c2cnn(-c3nccc(-c4ccco4)n3)c2C(C)C)CC1	·	·	15.7%[9.04 µM]	·	-2.7%	·
CC(C)C(NC(=O)c1ccccc1NC(=O)c1ccccc1)C(=O)NNC(=O)c1ccncc1 (centres undefined)	-2.3%	9.6%	-1.2%	0.0	20.2%	-0.4%
COC(=O)Cc1ccc(NC(=S)Nc2cccc(C)n2)cc1	5.4%	-5.3%	?	17.0	18.4µM*	4.7%
COc1cccc(NC(=O)Nc2nnc(Cc3ccccc3F)s2)c1	·	?	?	17.1	23.1µM*	-56.9%
CC1CCc2cc(F)cc3c(O)c(C(=O)NCCN(C)C)c(=O)n1c23 (centres undefined)	·	33.5%	20.6µM*	?	18.4µM*	2.8%
Oc1ccc(-c2nccc(-c3ccccn3)n2)cc1	·	-0.7%	0.1%	?	10.5%	-6.1%
